Source: the supplement of paper PMC8728848
The sample as a whole holds a higher share of the strongest signals than the screen did.

What was measured:
Experiment in all cases: glycan array binding signal (z-score within array); higher = stronger binding
Settings in all cases: glycan notation: IUPAC condensed, linker removed
[1] = target: Fuc(a1-2)Gal(b1-3)GalNAc(a1-3)[Fuc(a1-2)]Gal(b1-4)GlcNAc
Method in brief: (§1)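 Glycan array data came from 3228 arrays in the Consortium for Functional Glycomics database, and only arrays with an available protein sequence were kept. Glycan names were put into IUPAC-condensed notation, and columns mapping to the same glycan were averaged. The binding signal is a within-array Z-score, averaged across arrays of one protein sequence run at different concentrations or buffers and across linkers. A negative Z-score can be read as non-binding.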

Fuc(a1-2)Gal(b1-4)GlcNAc = target: Fuc(a1-2)Gal(b1-4)GlcNAc
Method in brief: as §1

[2] = target: Fuc(a1-2)Gal(b1-4)GlcNAc(b1-3)Gal(b1-4)GlcNAc(b1-2)Man(a1-3)[Fuc(a1-2)Gal(b1-4)GlcNAc(b1-3)Gal(b1-4)GlcNAc(b1-2)Man(a1-6)]Man(b1-4)GlcNAc(b1-4)GlcNAc
Method in brief: as §1

[3] = target: Fuc(a1-2)Gal(b1-4)GlcNAc(b1-6)GalNAc
Method in brief: as §1

[4] = target: Fuc(a1-2)Gal(b1-4)[Fuc(a1-3)]GlcNAc(b1-3)[Neu5Ac(a2-6)Gal(b1-4)GlcNAc(b1-6)]Gal(b1-4)Glc
Method in brief: as §1

[5] = target: Fuc(a1-2)[Gal(a1-3)]Gal(b1-4)GlcNAc(b1-3)[Fuc(a1-2)[Gal(a1-3)]Gal(b1-4)GlcNAc(b1-6)]GalNAc
Method in brief: as §1

[6] = target: Fuc(a1-2)[GalNAc(a1-3)]Gal(b1-3)GlcNAc(b1-2)Man(a1-3)[Fuc(a1-2)[GalNAc(a1-3)]Gal(b1-3)GlcNAc(b1-2)Man(a1-6)]Man(b1-4)GlcNAc(b1-4)[Fuc(a1-6)]GlcNAc
Method in brief: as §1

[7] = target: Fuc(a1-2)[GalNAc(a1-3)]Gal(b1-4)[Fuc(a1-3)]GlcNAc(b1-3)GalNAc
Method in brief: as §1

[8] = target: Fuc(a1-3)[Gal(b1-4)]GlcNAc(b1-6)GalNAc
Method in brief: as §1

Gal(a1-3)Gal = target: Gal(a1-3)Gal
Method in brief: as §1

[9] = target: Gal(a1-3)Gal(b1-3)GlcNAc(b1-6)GalNAc
Method in brief: as §1

Gal(a1-3)Gal(b1-4)Glc = target: Gal(a1-3)Gal(b1-4)Glc
Method in brief: as §1

Gal(b1-3)Gal(b1-4)GlcNAc = target: Gal(b1-3)Gal(b1-4)GlcNAc
Method in brief: as §1

Gal(b1-3)GalNAc = target: Gal(b1-3)GalNAc
Method in brief: as §1

[10] = target: Gal(b1-3)GlcNAc(b1-3)Gal(b1-4)GlcNAc(b1-6)[Gal(b1-3)GlcNAc(b1-3)]Gal(b1-4)Glc
Method in brief: as §1

[11] = target: Gal(b1-3)GlcNAc(b1-3)Gal(b1-4)[Fuc(a1-3)]GlcNAc
Method in brief: as §1

[12] = target: Gal(b1-3)[Fuc(a1-4)]GlcNAc(b1-2)Man
Method in brief: as §1

[13] = target: Gal(b1-3)[Fuc(a1-4)]GlcNAc(b1-3)Gal(b1-4)[Fuc(a1-3)]GlcNAc
Method in brief: as §1

[14] = target: Gal(b1-4)GlcNAc(b1-3)Gal(b1-4)GlcNAc(b1-2)[Gal(b1-4)GlcNAc(b1-3)Gal(b1-4)GlcNAc(b1-6)]Man(a1-6)[Gal(b1-4)GlcNAc(b1-3)Gal(b1-4)GlcNAc(b1-2)Man(a1-3)]Man(b1-4)GlcNAc(b1-4)GlcNAc
Method in brief: as §1

[15] = target: Gal(b1-4)GlcNAc(b1-3)Gal(b1-4)GlcNAc(b1-3)Gal(b1-4)GlcNAc
Method in brief: as §1

[16] = target: Gal(b1-4)GlcNAc(b1-3)GalNAc
Method in brief: as §1

Gal3S(b1-4)Glc = target: Gal3S(b1-4)Glc
Method in brief: as §1

[17] = target: Gal3S(b1-4)[Fuc(a1-3)]Glc6S
Method in brief: as §1

GalNAc3S(b1-4)GlcNAc = target: GalNAc3S(b1-4)GlcNAc
Method in brief: as §1

[18] = target: GlcNAc(b1-2)[GlcNAc(b1-6)]Man(a1-6)[GlcNAc(b1-2)Man(a1-3)]Man(b1-4)GlcNAc(b1-4)[Fuc(a1-6)]GlcNAc
Method in brief: as §1

[19] = target: GlcNAc(b1-3)Gal(b1-4)GlcNAc
Method in brief: as §1

[20] = target: GlcNAc(b1-3)Gal(b1-4)GlcNAc(b1-2)Man(a1-3)[GlcNAc(b1-3)Gal(b1-4)GlcNAc(b1-2)Man(a1-6)]Man(b1-4)GlcNAc(b1-4)GlcNAc
Method in brief: as §1

[21] = target: GlcNAc(b1-3)Gal(b1-4)GlcNAc(b1-3)Gal(b1-4)GlcNAc
Method in brief: as §1

[22] = target: GlcNAc(b1-3)Gal(b1-4)GlcNAc(b1-6)[Gal(b1-3)]GalNAc
Method in brief: as §1

[23] = target: GlcNAc(b1-3)[GlcNAc(b1-6)]GalNAc
Method in brief: as §1

[24] = target: GlcNAc(b1-4)GlcNAc(b1-4)GlcNAc(b1-4)GlcNAc(b1-4)GlcNAc(b1-4)GlcNAc
Method in brief: as §1

[25] = target: GlcNAc6S(b1-3)Gal(b1-4)GlcNAc
Method in brief: as §1

[26] = target: Man(a1-2)Man(a1-3)[Man(a1-2)Man(a1-6)]Man(a1-6)[Man(a1-2)Man(a1-2)Man(a1-3)]Man
Method in brief: as §1

[27] = target: Man(a1-3)[Man(a1-6)]Man(b1-4)GlcNAc(b1-4)[Fuc(a1-6)]GlcNAc
Method in brief: as §1

Neu5Ac(a2-3)Gal = target: Neu5Ac(a2-3)Gal
Method in brief: as §1

[28] = target: Neu5Ac(a2-3)Gal(b1-3)GalNAc
Method in brief: as §1

[29] = target: Neu5Ac(a2-3)Gal(b1-4)GlcNAc(b1-2)Man(a1-3)[Neu5Ac(a2-3)Gal(b1-4)GlcNAc(b1-2)Man(a1-6)]Man(b1-4)GlcNAc(b1-4)[Fuc(a1-6)]GlcNAc
Method in brief: as §1

[30] = target: Neu5Ac(a2-3)Gal(b1-4)GlcNAc(b1-3)Gal(b1-4)GlcNAc(b1-3)[Neu5Ac(a2-3)Gal(b1-4)GlcNAc(b1-3)Gal(b1-4)GlcNAc(b1-6)]GalNAc
Method in brief: as §1

[31] = target: Neu5Ac(a2-3)Gal6S(b1-4)[Fuc(a1-3)]GlcNAc
Method in brief: as §1

[32] = target: Neu5Ac(a2-3)[GalNAc(b1-4)]Gal(b1-4)GlcNAc
Method in brief: as §1

[33] = target: Neu5Ac(a2-6)Gal(b1-4)GlcNAc
Method in brief: as §1

[34] = target: Neu5Ac(a2-6)Gal(b1-4)GlcNAc(b1-6)[Gal(b1-3)GlcNAc(b1-3)]Gal(b1-4)Glc
Method in brief: as §1

[35] = target: Neu5Ac(a2-8)Neu5Ac(a2-8)Neu5Ac(a2-8)Neu5Ac(a2-3)[GalNAc(b1-4)]Gal(b1-4)Glc
Method in brief: as §1

[36] = target: Neu5Ac9Ac(a2-3)Gal(b1-4)GlcNAc
Method in brief: as §1

[37] = target: Neu5Gc(a2-3)Gal(b1-3)GlcNAc
Method in brief: as §1

B1: R2-fiber (Pseudomonas aeruginosa), Q9S576 (protein)
chain: HHHHHHKVAKDLVVSLAYQVRTEDGVLVDESPVSAPLDYLHGHGSLISGLETALEGHEVGDKFDVAVGANDAYGQYDENLVQRVPKDVFMGVDELQVGMRFLAETDQGPVPVEITAVEDDHVVVDGNHMLAGQNLKFNVEVVAIREATEEELAHGHVHGAHDHHHDHDHDGCCGGHGHDHGHEHGGEGCCGGKGNGGCGCHENLYFQGVTAGMALAATDIPGLDASKLVSGVLAEQRLPVFARGLATAVSNSSDPNTATVPLMLTNHANGPVAGRYFYIQSMFYPDQNGNASQIATSYNATSEMYVRVSYAANPSIREWLPWQRCDIGGSFTKEADGELPGGVNLDSMVTSGWWSQSFTAQAASGANYPIVRAGLLHVYAASSNFIYQTYQAYDGESFYFRCRHSNTWFPWRRMWHGGDFNPSDYLLKSGFYWNALPGKPATFPPSAHNHDVGQLTSGILPLARGGVGSNTAAGARSTIGAGVPATASLGASGWWRDNDTGLIRQWGQVTCPADADASITFPIPFPTLCLGGYANQTSAFHPGTDASTGFRGATTTTAVIRNGYFAQAVLSWEAFGR
What does the source list for B1?
glycan array binding signal (z-score) [1]: 2.11; glycan array binding signal (z-score) (Fuc(a1-2)Gal(b1-4)GlcNAc): 0.297; glycan array binding signal (z-score) [2]: -1.36; glycan array binding signal (z-score) [3]: -0.579; glycan array binding signal (z-score) [4]: -0.021; glycan array binding signal (z-score) [5]: 2.68; glycan array binding signal (z-score) [6]: -0.288; glycan array binding signal (z-score) [7]: 3.46; glycan array binding signal (z-score) [8]: 2.09; glycan array binding signal (z-score) (Gal(a1-3)Gal): 0.366; glycan array binding signal (z-score) [9]: 0.045; glycan array binding signal (z-score) (Gal(a1-3)Gal(b1-4)Glc): -0.505; glycan array binding signal (z-score) (Gal(b1-3)Gal(b1-4)GlcNAc): -0.114; glycan array binding signal (z-score) (Gal(b1-3)GalNAc): -0.235; glycan array binding signal (z-score) [10]: 0.141; glycan array binding signal (z-score) [11]: 0.162; glycan array binding signal (z-score) [12]: -0.063; glycan array binding signal (z-score) [13]: 2.1; glycan array binding signal (z-score) [14]: 2.06; glycan array binding signal (z-score) [15]: 0.018; glycan array binding signal (z-score) [16]: -1.43; glycan array binding signal (z-score) (Gal3S(b1-4)Glc): -0.16; glycan array binding signal (z-score) [17]: 0.853; glycan array binding signal (z-score) (GalNAc3S(b1-4)GlcNAc): -0.587; glycan array binding signal (z-score) [18]: 14.6; glycan array binding signal (z-score) [19]: -0.499; glycan array binding signal (z-score) [20]: 0.012; glycan array binding signal (z-score) [21]: 0.586; glycan array binding signal (z-score) [22]: 0.122; glycan array binding signal (z-score) [23]: 0.283; glycan array binding signal (z-score) [24]: -0.525; glycan array binding signal (z-score) [25]: -0.144; glycan array binding signal (z-score) [26]: -0.717; glycan array binding signal (z-score) [27]: -0.775; glycan array binding signal (z-score) (Neu5Ac(a2-3)Gal): 2.35; glycan array binding signal (z-score) [28]: -0.092; glycan array binding signal (z-score) [29]: 5.23; glycan array binding signal (z-score) [30]: -0.406; glycan array binding signal (z-score) [31]: 5.49; glycan array binding signal (z-score) [32]: -0.151; glycan array binding signal (z-score) [33]: 3; glycan array binding signal (z-score) [34]: 0.031; glycan array binding signal (z-score) [35]: 0.115; glycan array binding signal (z-score) [36]: -1.16; glycan array binding signal (z-score) [37]: -0.167
